# Out of some 290,000 compounds screened, about 670 (0.23%) were called active. This is one part of a sample in which actives are shown more often than they occur. A number with no mark means an inactive call.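 Rule for the calls: active = inhibition above a per-plate limit of that plate's mean compound inhibition plus 3 SD (cut at about 60% in these data); inactive = the rest.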
# Assay: suppression of KLF5 promoter-driven luciferase – DLD-1 cells, luminescence, primary screen (AID 1700);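 note: 0% = DMSO wells and 100% = LY294002 at 200 µM; higher means less KLF5 promoter-driven luciferase light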
# Conditions: DLD-1 KLF5 promoter-luciferase reporter, at 5 µM, stronger effect = higher value
row,SMILES,inhibition
1,COc1ccc2[nH]cc(/C=C(/C#N)S(=O)(=O)c3ccccc3)c2c1,-24.4%
2,O=C(NCc1ccccc1)C(c1ccccc1)N(C(=O)c1csnn1)c1ccc(F)cc1 (configuration not stated),-8.26%
3,C[C@@H]1C[C@@H]2O[C@H]2/C=C\C=C\C(=O)Cc2c(Cl)c(O)cc(O)c2C(=O)O1,64.1% (active)
4,O=C(N/N=C/c1sc(N2CCCCC2)nc1-c1cccs1)c1cccnc1,-30.2%
5,Cc1ccc2c(c1)N(S(=O)(=O)c1cc(-c3cc(C)no3)ccc1C)CCO2,-37.9%
6,Cc1ccc(CN(CC(=O)NCC2CCCO2)S(=O)(=O)c2ccc(C)cc2)cc1 (configuration not stated),-11%
7,O=C(Nc1nonc1-c1ccc(Cl)cc1)c1ccco1,-1.44%
8,Cn1c(=O)c2c(nc(NCCNC(=O)c3ccco3)n2Cc2ccccc2F)n(C)c1=O,-15%
9,CN(NC(=O)c1ccccc1)c1nc2ccccc2nc1C(F)(F)F,-18.5%
10,CCCC(C(=O)n1nc(C)cc1C)C(NS(=O)(=O)c1ccc(C)cc1)c1ccccc1 (configuration not stated),-5.65%
11,CCOC(=O)c1sc(NC(=O)c2sc(C)nc2C)nc1C,79% (active)
12,Cc1nn(C(C)C(=O)N2CCOCC2)c(=O)c2nn(-c3ccccc3)c(C)c12 (configuration not stated),-19%
13,O=C(NCCc1ccccc1)C(=O)NCC1OCCN1S(=O)(=O)c1cccs1 (configuration not stated),-36.9%
14,CN(CCO)c1ccc(/C=N/Nc2nncc3ccccc23)cc1,68.3% (active)
15,O=C(CSc1ccc(-c2ccccn2)nn1)Nc1ccccc1,-2%
16,CN(NC(=O)c1ccccc1F)c1nc(C(F)(F)F)nc2ccccc12,68.7% (active)
17,Cc1ccc(NC(=S)NCCc2ccc(Cl)cc2)c(C)c1,-19%
18,CCOC(=O)C1CCN(C(=O)Cn2nc(C)c3c(C)n(-c4ccccc4)nc3c2=O)CC1,-39.7%
19,Cc1ccc(S(=O)(=O)N(Cc2ccccc2)c2ccccn2)cc1[N+](=O)[O-],-20.6%
20,CC1CCCN(CC(=O)Nc2cc(Cl)ccc2Oc2ccccc2)C1 (configuration not stated),-4.36%
21,COc1ccc(Cc2nnc(N/N=C/c3ccccc3O)[nH]c2=O)cc1OC,102% (active)
22,Nc1nc(SCC(=O)Nc2cc(C(F)(F)F)ccc2Cl)[nH]c(=O)c1NC(=O)c1ccco1,-9.6%
23,CCOC(=O)CSC1=C(C#N)C(c2ccco2)C(C(=O)OCc2ccccc2)=C(C)N1 (configuration not stated),-11.8%
24,Cc1ccc(S(=O)(=O)N2CCN(C(=O)CSc3cc(C)ccc3C)CC2)c(C)c1,-17.8%
25,Cc1ccc(-c2cn3cc(C)ccc3n2)cc1,81% (active)

row,SMILES,inhibition
1,Cc1cc(Cl)c2oc(C(=O)N(C)C(C)c3ccccn3)c(C)c2c1 (configuration not stated),-79%
2,COc1cccc(/C=N/NC(=O)c2[nH]nc3c2CCc2ccccc2-3)c1O,5.06%
3,Cc1ccc(CNS(=O)(=O)c2ccc3c(c2)N(C)CCO3)cc1,-12.4%
4,Cc1cc(N)n2nc(-c3ccc(C(C)(C)C)cc3)cc2n1,-77.7%
5,COC(=O)c1ccc(COc2ccc(/C=C/C(=O)c3ccc(OC)c(CSCC(=O)O)c3)cc2OC)cc1,26.8%
6,Cc1cccc(C(=O)NCCCN(C)CCCNC(=O)c2cccc(C)c2)c1,-59.8%
7,O=S(=O)(c1cc(Cl)ccc1Cl)N1CCN(Cc2ccco2)CC1,-4.75%
8,Cc1ccc2[nH]c(=O)c(CN(CC3COCCO3)C(=O)Nc3ccccc3C)cc2c1 (configuration not stated),18.1%
9,CCCCC[C@H]1CN(C2CCCCC2)C(=O)[C@@H]1CC(=O)NCc1ccc(OC)cc1,-12.3%
10,COc1ccc(/C=N/NC(=O)c2ccccc2)cc1OS(=O)(=O)c1ccccc1,-22.4%
11,COc1ccc(NC(=O)CCNC(=O)Cn2cnc3sc4c(c3c2=O)CCCC4)cc1OC,-21.6%
12,CCNC(=O)CCc1nc(-c2ccc(C(C)(C)C)cc2)no1,61.9% (active)
13,COc1ccc(C(=O)Nc2ccccc2C(=O)N/N=C/c2ccc(O)c(OC)c2)cc1,99.4% (active)
14,CC(NC(=O)c1cc2cc(Cl)ccc2oc1=N)c1ccccc1 (configuration not stated),-15.5%
15,COc1cc2c(cc1O)[C@H](Cc1ccc(Oc3cc(C[C@@H]4NCCc5cc(OC)c(O)cc54)ccc3O)cc1)NCC2,-7.79%
16,COc1ccccc1CNS(=O)(=O)c1ccc2c(c1)NC(=O)CS2,-51%
17,COc1ccc(C(C)NC(=S)NC2CCCCC2)cc1OC (configuration not stated),-29.8%
18,COc1ccccc1/C=N/N1CCN(Cc2ccccc2Cl)CC1,-27%
19,CCOc1ccc(Cn2nnc(C(=O)NCc3ccccc3)c2N)cc1,-14.8%
20,CCN(CC)S(=O)(=O)c1ccc(N2CC(C(=O)NCc3cccnc3)CC2=O)cc1 (configuration not stated),-14.9%
21,COc1ccc(CNc2nccs2)cc1,-8.32%
22,Cc1ccc(-c2cc(=O)c3ccc(F)cc3[nH]2)cc1,9.96%
23,CC(=O)c1ccc(N2Cc3ccccc3C2)cc1,-125%
24,CCOc1cc(C(=O)N2CCc3cc(OC)c(OC)cc3C2)ccc1OC(F)F,73.9% (active)
25,CCOCCCNc1c(CC)c(C)c(C#N)c2nc3ccccc3n12,-21.6%

row,SMILES,inhibition
1,Cn1cc(CCC(=O)NC2CC2)c2ccccc21,-37%
2,Cc1ccc(-c2csc(NC3OC(=O)c4ccccc43)n2)cc1 (configuration not stated),9.97%
3,Cc1ccc(C)c(N2CCN(C(=O)CCCn3c(=O)c4cccn4c4cccnc43)CC2)c1,5.08%
4,O=C(Nc1cccc(Cl)c1)c1cc(S(=O)(=O)N2CCCCC2)c[nH]1,-39.1%
5,CCN1C(=O)/C(=C2/Sc3ccc(OC)cc3N2C)SC1=Nc1ccc(C)cc1,-15.8%
6,Cc1ccc(C(=O)NCCc2nnc(SCC(=O)Nc3cccc(C(=O)O)c3)n2C)cc1,-36.2%
7,O=C(N[C@@H](Cc1ccccc1)C(=O)OCc1ccccc1)c1nc[nH]c1C(=O)N[C@@H](Cc1ccccc1)C(=O)OCc1ccccc1,-14.8%
8,N#CCC(=O)NC1CCC(CC2CCC(NC(=O)CC#N)CC2)CC1 (configuration not stated),-13.8%
9,CC(C)C(C)NC(=O)COc1nc2ccccc2nc1N(C)C1CCCCC1 (configuration not stated),-6.02%
10,O=C(NC(Nc1nc2ccc([N+](=O)[O-])cc2s1)(C(F)(F)F)C(F)(F)F)c1ccccc1,67.7% (active)
11,O=C1CCC(C(=O)N2CCN(c3ccccc3Cl)CC2)CN1CC1CCCCC1 (configuration not stated),-15.8%
12,Cn1nccc1C(=O)NC1CCCc2c1cnn2-c1ccccc1F (configuration not stated),-17%
13,COc1cc2c(cc1OC)CN(C(=O)c1ccc(S(=O)(=O)N3CCCCCC3)cc1)CC2,-28.3%
14,COc1ccc(NC(=O)c2cc(-c3ccc(C)cc3)on2)cc1,-28.2%
15,Cc1ccc(C(=O)N2CC(=O)Nc3ccc(F)cc3C2c2ccc(F)cc2)cc1 (configuration not stated),-4.39%
16,CCn1c(SCC(=O)Nc2nccs2)nnc1-c1ccncc1,102% (active)
17,O=c1c2ccccc2nc2n1C1(CCCCC1)Cc1ccccc1-2,-22.6%
18,COc1ccc(N=Cc2c(O)[nH]c3ccccc23)cc1OC,-9.79%
19,CCOC(=O)CSC1=C(C#N)C(c2sccc2C)CC(=O)N1 (configuration not stated),63.2% (active)
20,CC(C)c1ccc(NC(=O)Cn2ncc3ccccc32)cc1,-106%
21,COc1cc2c(cc1OC)CN(C(=O)c1cc(=O)c3ccccc3o1)CC2,37.6%
22,COc1cc(/C=C(\C#N)c2nc3ccccc3[nH]2)ccc1O,-74.6%
23,CCC(=O)N(CCc1ccccc1)Cc1cc2cc(C)ccc2[nH]c1=O,-35.9%
24,COc1ccc(OC)c(CCNC(=O)c2nn(C)c3c2CS(=O)(=O)c2ccccc2-3)c1,-12.5%
25,O=C(c1cc(-c2ccc(Cl)cc2)on1)N1CCN(c2ccccc2)CC1,-69.1%

row,SMILES,inhibition
1,CS(=O)(=O)c1ccc2nnn(OCC(=O)Nc3cccc(C#N)c3)c2c1,-3.59%
2,COc1ccc(Nc2cc(Cl)ccc2C(=O)O)cn1,-11.6%
3,CCOc1cc(-c2conc2N)cc(OCC)c1OCC,5.84%
4,O=C(O)CC/C(=C\c1cc2c(cc1Br)OCO2)c1nc2ccccc2s1,-12.1%
5,Cc1ccc(OCCCC(=O)Nc2ccc(S(=O)(=O)Nc3cc(C)nc(C)n3)cc2)cc1,0.85%
6,COc1ccc(NC(=O)/C(Cl)=C(/Cl)S(=O)Cc2ccc(C)cc2)cn1 (configuration not stated),89% (active)
7,COc1ccc(C(=O)NN(C)c2nc(-c3ccccc3)cc(C)c2S(C)(=O)=O)cc1,-7.27%
8,COc1ccccc1/C=N\Nc1cc(C)nc(-n2nc(C)cc2C)n1,-41.2%
9,CCN1CCCC1CNC(=O)c1cc2cc(OC)c(OC)cc2[nH]1 (configuration not stated),-5.17%
10,Cc1ccc(CSc2nsc(C)c2C#N)cc1,-19.4%
11,O=C(COc1ccc(Cl)cc1)NCCS(=O)(=O)N1CCN(c2ccc(F)cc2)CC1,-3.45%
12,NS(=O)(=O)c1ccc(CCNS(=O)(=O)c2cccc3cccnc23)cc1,-50.1%
13,Cc1ccc(O)c(CNc2nc3ccccc3[nH]2)c1,-87.9%
14,CC1CCN(C(=O)Cn2nnnc2CN2CCOCC2)CC1,-8.54%
15,CCOC(=O)c1sc(NC(=O)c2ccncc2)nc1C,-25.1%
16,COc1ccccc1N1CCN(C(=O)c2cc(=O)c3cc(C)cc(C)c3o2)CC1,88.2% (active)
17,N#CCSc1nc(-c2ccccc2)nc2ccc(F)cc12,-32.8%
18,O=C(CSc1nc(C2CC2)nc2ccccc12)Nc1cccc(O)c1,-13.5%
19,CCOc1ccc(S(=O)(=O)Nc2ccc(OC)nc2)cc1,-32.8%
20,O=C(c1ccc(F)cc1)N1CCCC(C(=O)N2CCCCC2)C1 (configuration not stated),-2.28%
21,CCc1ccc(OCC2c3cc(OC)c(OC)cc3CCN2C(C)=O)cc1 (configuration not stated),-8.46%
22,COc1ccc(Nc2cc(C)nc(-n3nc(C)cc3C)n2)cc1,75.5% (active)

# — PubChem BioAssay AID1700 (The Scripps Research Institute Molecular Screening Center, 2009)
